VDR inh – Inhibitors of the vitamin D receptor (VDR): qHTS; Potency, µM, actives largely listed as inhibitors; 400,000 tested, 0.93% active; VDR-SRC2-3 peptide fluorescence polarization, 2 h
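Two reagent solutions held at 4 deg C in the dark were dispensed, compounds pinned at 23 nl, and the mixture incubated 2 h at room temperature. Read-out: fluorescence polarization of VDR–SRC2-3 peptide binding.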
G9a inh – qHTS Assay for Inhibitors of Histone Lysine Methyltransferase G9a | 350,000 tested, 8.8% active | Potency, µM (titrated, usually from 102 µM), most hits filed as inhibitors | G9a H3K9 monomethylation, AlphaScreen, 2 h | Histone-lysine N-methyltransferase EHMT2 (Homo sapiens), Q96KQ7; note: nearly all actives have a fitted effect of over 75% in size
Target sequence (Q96KQ7 913-1193 limits assumed): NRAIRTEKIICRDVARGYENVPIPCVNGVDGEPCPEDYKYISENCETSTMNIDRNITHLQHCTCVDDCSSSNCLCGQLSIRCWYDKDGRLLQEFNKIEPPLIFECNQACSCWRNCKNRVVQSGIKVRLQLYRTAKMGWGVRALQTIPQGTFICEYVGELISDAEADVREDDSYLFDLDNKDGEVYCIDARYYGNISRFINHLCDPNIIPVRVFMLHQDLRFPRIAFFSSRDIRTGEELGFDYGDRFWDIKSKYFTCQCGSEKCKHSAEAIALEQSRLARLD
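Methyltransferase reactions run at room temperature for 2 h (20 nM enzyme, 500 nM biotin-H3K9 peptide, 20 uM SAM) after a 15 min compound preincubation; product detected by AlphaScreen beads and anti-H3K9me1 antibody.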
Glioma ERSR ind – qHTS for Inducers of the Endoplasmic Reticulum Stress Response (ERSR) in Human Glioma: qHTS; U87-MG GRP78 promoter luciferase reporter, 16 h; Potency, µM, actives largely listed as activators; 420,000 tested, 0.02% active; AID 602332, 2012; note: series mostly up to about 76 µM; nearly all actives have a fitted effect of over 35% in size
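ERSR induction read as luciferase luminescence (Bright-Glo, 10 min at room temperature) in stably transfected human U87-MG glioma cells exposed to compounds for 16 h, using GRP78 as sensor.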
Sfp inh – qHTS Assay for Inhibitors of Bacillus subtilis Sfp phosphopantetheinyl transferase (PPTase); AID 1490, 2009; Biochemical Sfp PPTase activity, qHTS; Potency, µM, most hits filed as inhibitors; 4'-phosphopantetheinyl transferase ffp (Bacillus subtilis), Q9F4F7; 310,000 tested, 3.5% active;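 note: the enzyme is Sfp with the accession as filed and its product quenches rhodamine fluorescence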
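Reaction rates are the 30-min fluorescence difference (ex 525, em 598 nm) in wells containing 15 nM Sfp, 5 uM rhodamine-CoA and 12.5 uM BHQ-2-YbbR at pH 7.6 with 10 mM MgCl2.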
ALOX12 inh – Primary qHTS assay for inhibitors of human arachidonate 12S-lipoxygenase (ALOX12): Round 2; purified 12hLO, xylenol orange hydroperoxide absorbance; Potency, µM (top dose mostly 108 µM), usual class: inhibitors; 580,000 tested, 1.1% active; AID 1671190, 2021
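Hydroperoxide product was detected by ferrous iron/xylenol orange as the 573 to 405 nm absorbance ratio. Arachidonic acid at 40 uM (final) was turned over for 30 min at room temperature by 150 nM human 12hLO, pH 7.0 Hepes buffer, after 15 min compound preincubation.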
Numbers stand for hits; . = inactive; ? = inconclusive; / = no result given; ! = not active in a repeat; [ ] = dose if it differs, or a comment. This is one part of a sample in which hits are shown more often than they occur. Calls come from the whole dose curve; as a rule, active = well fitted curve in the direction sought with a large enough effect; inconclusive = small, poorly fitted or top-dose-only effect, or another doubt; inactive = no such curve, though single readings can be large; an effect the other way counts as inactive or inconclusive.

SMILES | VDR inh | G9a inh | Glioma ERSR ind | Sfp inh | ALOX12 inh
C/C(=N\NS(=O)(=O)c1ccc(C)c([N+](=O)[O-])c1)c1ccc2c(c1)OCO2 | . | 44.7µM | . | . | .
Cc1ccsc1CNC(=O)Cc1c(F)cccc1Cl | / | / | / | / | .
CCOC(=O)Cn1c(=O)c2c3c(sc2n(Cc2ccc(F)cc2)c1=O)CCCC3 | / | / | / | / | .
Cc1cc(C(=O)OCC(=O)c2ccc(OCc3ccccc3)cc2)c2ccccc2n1 | / | / | / | / | .
COC(=O)N/N=C(\C)c1ccco1 | . | . | . | . | .
CC1=C(C(=O)Nc2ccccc2)C(c2sccc2C)n2nc(-c3ccccc3)nc2N1 (configuration not stated) | / | / | / | / | .
Cc1cccc(NC(=O)CNC(=O)Cn2c(=O)n(C)c3ccccc32)c1C | / | / | / | / | .
O=c1cc(-c2c(O)c3ccccc3n(Cc3ccccc3)c2=O)[nH][nH]1 | ? | 45µM | . | . | 25µM
CC(=O)c1ccc(N2CCN(C(=O)CCCn3c(=O)[nH]c4ccsc4c3=O)CC2)cc1 | . | . | . | . | .
Cc1ccc(SCC(=O)Nc2cccc(S(=O)(=O)N3CCOCC3)c2)cc1C | . | .[12.7 µM] | . | / | .
O=C(COc1ccc(F)cc1)Nc1nc(-c2ccccn2)cs1 | . | 45µM | . | / | .
CCOC(=O)c1ccc(N2NC(=O)/C(=C/c3ccc(OC(=O)c4ccco4)c(OC)c3)C2=O)cc1 | / | 32µM | / | ? | 22µM
Cc1ccc(SCC(=O)Nc2ccc(S(=O)(=O)Nc3ncccn3)cc2)cc1 | . | 45µM | . | . | .
Cc1cc(O)c2c(C)c(CC(=O)NCCc3cccc(F)c3)c(=O)oc2c1 | / | / | / | / | 28µM
CCNc1nc(-c2ccc(NC(C)=O)cc2)cs1 | / | / | / | / | 28µM
CN1CCc2cccc3c2C1Cc1ccc(O)c(O)c1-3 (configuration not stated) | 10µM! | 1.9µM! | . | 56µM! | ?
O=C(NCCCOC1CCCCC1)C1CCCO1 (configuration not stated) | / | / | / | / | .
C=CCC1CCC/C(=N\NS(=O)(=O)c2ccc(C)cc2)C1 (configuration not stated) | . | 25.1µM | . | . | ?
CCNc1c(NC(=O)c2ccc(OC(C)=O)c(OC)c2)c(=O)oc2ccccc12 | / | / | / | / | .
Cc1ccc(/C=c2\sc3n(c2=O)CN(c2ccc(Br)cc2)CN=3)o1 | . | 8.9µM | . | 10µM | .
COC(=O)c1cc2sccc2n1CC(=O)Nc1ccc(OC)c(OC)c1OC | . | . | . | . | .
COc1ccc(C2OCC3OC(OC)C(OCc4ccccc4)C(O)C3O2)cc1 (configuration not stated) | / | / | / | / | .
Cc1ccccc1Nc1sc(C(=O)c2ccc(F)cc2)c(N)c1C(=O)NCCc1ccccc1 | . | 14µM | . | / | .
O=C(O)CCNc1c(-c2ccc(F)cc2)nc2cnccn12 | / | / | / | / | 35.5µM
Cc1ccc2oc(=O)c(/C=C(\O)c3ccccc3)nc2c1 | . | 7.9µM | ? | ? | ?
SMILES | VDR inh | G9a inh | Glioma ERSR ind | Sfp inh | ALOX12 inh
Cc1noc([C@@H](C)NC(=O)Nc2ccc(Cl)cc2)c1C(=O)O | / | / | / | / | 20µM
O=C(CSc1cccc[n+]1[O-])c1cccs1 | . | 18µM | . | . | .
COc1ccccc1/C=C/C=N/N1CCN(Cc2ccccc2)CC1 | . | 11µM | . | . | .
CCOc1cc(N2CCOCC2)c(OCC)cc1NC(=O)COC(=O)[C@@H]1CCCN1S(=O)(=O)c1ccccc1F | . | 45µM | . | . | .
Cc1cc(C)c2oc(-c3cc(NC(=O)C(C)(C)C)ccc3O)nc2c1 | / | / | / | / | .
CCCS(=O)(=O)c1c(S(=O)(=O)CCC)c2c(C)cccn2c1C(=O)OC | . | 32µM | . | 79µM | .
CN(CCOc1ccccc1)Cc1cc(=O)oc2cc(O)ccc12 | / | / | / | / | .
CCOC(=O)NC(Nc1ccc(Cl)cc1)(C(=O)OCC)C(F)(F)F (configuration not stated) | / | / | / | / | .
CCOc1ccc(C(=O)Nc2ccc(N3CCN(C(C)=O)CC3)cc2)cc1[N+](=O)[O-] | . | ? | . | . | .
CCN(CC)CCNC(=S)Nc1ccc2nc(N3CCN(CC)CC3)cc(C)c2c1 | . | 45µM | . | . | .
